In test [1] the target is Estrogen receptor (Homo sapiens) (UniProt P03372). Nature of the test: CCTE_Deisenroth_AIME_384WELL_LUC_Active: CCTE's 384-well Estrogen Receptor Transactivation Assay with AIME metabolic competence (ERTA luciferase; metabolism positive), Deisenroth Lab (AID 2284030; active = hit-call score of the fitted dose curve at least 0.9, where 1 is the maximum). The method, boiled down:
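Readout: bioluminescent luciferase induction in VM7Luc4E2 cells 24 hour after receiving medium from a 2 h rat hepatic S9 (induced, alginate microsphere) metabolism step. Concentrations 0.002 - 200 uM; activity scaled to 17beta-estradiol positive control.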

Test [2] in a line: CCTE_Deisenroth_AIME_384WELL_CTox_Active: Cytotoxicity Assessment (CTOX) in CCTE's 384-well Estrogen Receptor Transactivation Assay with AIME metabolic competence (metabolism positive), Deisenroth Lab (AID 2284037; active = hit-call score of the fitted dose curve at least 0.9, where 1 is the maximum;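 note: chemicals first conditioned 2 h by alginate-bound induced rat liver S9 before cells; activity means signal loss indicating cell death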). The method, boiled down:
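Chemicals pre-incubated 2 hours with alginate-immobilised phenobarbital/beta-naphthoflavone-induced male Sprague Dawley rat liver S9, then conditioned medium applied 24 hour to VM7Luc4E2 cells. Viability by fluorogenic protease substrate; 10-point series 0.002 - 200 uM.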

The nature of test [3]: CCTE_Deisenroth_AIME_384WELL_CTox_Inactive: Cytotoxicity Assessment (CTOX) in CCTE's 384-well Estrogen Receptor Transactivation Assay without AIME metabolic competence (metabolism negative), Deisenroth Lab (AID 2284039; active = hit-call score of the fitted dose curve at least 0.9, where 1 is the maximum;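 note: cell viability via live-cell protease substrate cleaved to fluorescent probe; loss of fluorescence signal means loss of viability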). The procedure, abridged: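 Fluorescent protease-substrate viability readout after 24 h exposure of VM7Luc4E2 cells to conditioned medium. Chemicals (0.002–200 uM) first sat 2 h over alginate-water beads, no S9. Data fitted bidirectionally, loss of signal meaning viability loss.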

Test [4] deals with Estrogen receptor (Homo sapiens) (UniProt P03372). The experiment in a line: CCTE_Deisenroth_AIME_384WELL_LUC_Shift: CCTE's 384-well Estrogen Receptor Transactivation Assay with AIME metabolic competence data shift (ERTA luciferase; difference in metabolism positive and negative), Deisenroth Lab (AID 2284041).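 Note: shift is response with S9 minus without S9 so positive means metabolism raised ER signal.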 The method, boiled down:
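Chemicals (0.002–200 uM, 10 points) pre-incubated 2 h with alginate-encapsulated induced male Sprague Dawley rat liver S9 or S9-free, then medium applied 24 h to VM7Luc4E2 cells; luciferase. Endpoint is per-concentration difference, S9-positive minus negative.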

The nature of test [5]: CCTE_Shafer_MEA_acute_per_network_burst_electrodes_number_mean: CCTE's Neural Acute Assay for Mean Number of Electrodes in a Network Burst, Shafer Lab (AID 2284021).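 Note: curves fitted for decreases only so hits reduce electrodes per burst.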 The procedure, abridged: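 Readout: % change in mean electrodes active per network burst, post- vs pre-treatment, each well. Spikes detected at 8x rms noise after 300-5000 Hz band-pass; rat cortical cultures, DIV 13/15, compounds 0.03-40 uM, DMSO baseline.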

Test [6] is described as follows: CCTE_Shafer_MEA_acute_network_burst_percentage: CCTE's Neural Acute Assay for Percentage of Network Bursts, Shafer Lab (AID 2284022).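 For outcome: rat primary cortical neuron networks on multiwell MEA recorded 40 min.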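 Note: curves fitted for loss so actives lower network burst percentage.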 The method, boiled down: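 Rat cortical cultures, DIV 13/15; 20 min equilibration, 40 min baseline, compound 0.03-40 uM, 40 min recording, 37 C. Spikes: 300-5000 Hz band-pass, threshold 8x rms noise. Readout: % change in network-burst spike fraction; loss direction vs DMSO.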

Test [7] is described as follows: CCTE_Shafer_MEA_acute_cross_correlation_area: CCTE's Neural Acute Assay for Area of Cross Correlation, Shafer Lab (AID 2284024).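 For outcome: rat primary cortical neuron networks on 48-well MEA at DIV 13 or 15 with 40 min exposure.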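 Note: area under pooled inter-electrode spike cross-correlation near zero lag as percent change from own baseline; curves fitted for loss of cross-correlation area so actives lower synchrony.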 The procedure, abridged: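 Rat cortical cultures, DIV 13/15, MEA; spikes detected at 8x rms noise (300-5000 Hz band-pass). Compound 0.03-40 uM, ≥3 wells each. Readout: % change in pooled inter-electrode cross-correlation area vs own baseline; DMSO negative control.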

Test [8] can be described thus: CCTE_Shafer_MEA_acute_cross_correlation_HWHM: CCTE's Neural Acute Assay for Cross Correlation at Half Width at Half Maximum, Shafer Lab (AID 2284026).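 For outcome: spontaneous network firing of rat primary cortical neurons on multiwell microelectrode arrays.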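 Note: percent change per well from pre-dose baseline in spike cross-correlogram half width; hits are a decrease in cross-correlogram half width relative to DMSO.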 The method, boiled down:
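Read-out: half width at half maximum of action-potential cross-correlogram, percent change versus pre-treatment baseline, fitted in loss direction against DMSO. Rat cortical cultures, DIV 13 or 15, dosed 0.03-40 uM, 40-min recordings at 37 C.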

The nature of test [9]: CCTE_Shafer_MEA_acute_synchrony_index: CCTE's Neural Acute Assay for Synchrony, Shafer Lab (AID 2284027).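 Note: network synchrony index of spontaneous spiking in primary rat cortical neurons on MEAs; fitted for loss of signal so actives lower synchrony relative to DMSO.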 The method, boiled down:
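The synchrony index is taken as percent change per well between a 40 min baseline and a 40 min recording with compound (0.03–40 uM), at 37C. Rat cortical cultures on multiwell MEAs at DIV 13 or 15, spike threshold 8× rms noise.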

The nature of test [10]: CCTE_Deisenroth_AIME_96WELL_CTox_Active: Cytotoxicity Assessment (CTOX) in CCTE's 96-well Estrogen Receptor Transactivation Assay with AIME metabolic competence (metabolism positive), Deisenroth Lab (AID 2284028; active = hit-call score of the fitted dose curve at least 0.9, where 1 is the maximum). The method, boiled down: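 Cytotoxicity in VM7Luc4E2 breast cells after 24 h exposure to medium from a 2 h metabolic pre-incubation with induced rat hepatic S9 in alginate microspheres; fluorescent live-cell protease readout, 10-point series 0.002–200 uM, n=4.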

A short description of test [11]: CCTE_Deisenroth_AIME_96WELL_CTox_Inactive: Cytotoxicity Assessment (CTOX) in CCTE's 96-well Estrogen Receptor Transactivation Assay without AIME metabolic competence (metabolism negative), Deisenroth Lab (AID 2284029; active = hit-call score of the fitted dose curve at least 0.9, where 1 is the maximum). The method, boiled down: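 Metabolism-negative mode: alginate-water lids without rat S9, 2 h pre-incubation of 10-point series (0.002 - 200 uM). Conditioned medium on VM7Luc4E2 cells 24 h; loss of fluorescent live-cell protease signal marks cytotoxicity.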

Test [12] is described as follows: CCTE_Shafer_MEA_dev_firing_rate_mean: CCTE's Neural Network Formation Assay for Mean Firing Rate, Shafer Lab (AID 2284031).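 Note: curve fitted for loss of firing so AC50 reflects decreased mean firing rate.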 The method, boiled down: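 Spike frequency (spikes/recording length, averaged over active electrodes) was recorded on days 5, 7, 9 and 12 and collapsed to AUC; rat cortical cultures received compound continuously over 12 days of network development.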

The nature of test [13]: CCTE_Shafer_MEA_dev_per_burst_spike_percent: CCTE's Neural Network Formation Assay for Percent of Spikes in a Burst, Shafer Lab (AID 2284032).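 Note: fitted as a decrease in burst spike percentage below DMSO baseline.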 The method, boiled down:
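Value is trapezoidal AUC over recordings on days 5, 7, 9 and 12 of the well-mean fraction of spikes falling in single-electrode bursts; rat cortical cultures exposed continuously from plating, treatment renewed DIV 5 and 9, fitted downward against DMSO.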

Test [14] can be described thus: CCTE_Shafer_MEA_dev_active_electrodes_number: CCTE's Neural Network Formation Assay for Number of Active Electrodes, Shafer Lab (AID 2284040; active = hit-call score of the fitted dose curve at least 0.9, where 1 is the maximum;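 note: potency for loss of active electrodes versus DMSO so lower counts are hits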). The procedure, abridged:
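Counts electrodes per well firing at least 5 spikes/min, recorded on days 5, 7, 9 and 12 in rat cortical cultures dosed continuously from plating (treatment refreshed DIV 5, 9). Value is the area under the curve over recordings, fitted downward relative to DMSO.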

Test [15] is described as follows: CCTE_Shafer_MEA_dev_burst_rate: CCTE's Neural Network Formation Assay for Burst Rate, Shafer Lab (AID 2284042).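 Note: potency for loss of burst rate below DMSO control.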 The method, boiled down:
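Exposure ran continuously over 12 days of network development in rat cortical cultures, with compound refreshed during full media changes on DIV 5 and 9. Single-electrode bursts per recording time, well-mean over active electrodes, trapezoidal AUC across days 5–12, fitted downward relative to DMSO.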

Test [16] is described as follows: CCTE_Shafer_MEA_dev_bursting_electrodes_number: CCTE's Neural Network Formation Assay for Number of Bursting Electrodes, Shafer Lab (AID 2284043; active = hit-call score of the fitted dose curve at least 0.9, where 1 is the maximum;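 note: potency is for loss of bursting electrodes relative to DMSO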). The method, boiled down: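 Rat cortical primary neurons, 48-well MEA, 16 electrodes/well; dosing DIV 0–12, re-dosed with full media change DIV 5, 9. Recordings DIV 5/7/9/12, AxIS adaptive spike detector; bursting electrode = ≥1 burst/2 min. AUC across days; loss of signal vs DMSO.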

A short description of test [17]: CCTE_Shafer_MEA_dev_per_burst_interspike_interval: CCTE's Neural Network Formation Assay for Burst Interspike Interval, Shafer Lab (AID 2284044).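 Note: potency for a decrease of within-burst interspike interval below DMSO level.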 The method, boiled down: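 Readout is the average time between spikes inside single-electrode bursts, taken as a well mean across bursting electrodes. Cortical neurons from rat developed networks on MEA plates under continuous 12-day exposure; recordings on days 5, 7, 9 and 12 were integrated by trapezoidal AUC.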

Test [18] can be described thus: CCTE_Shafer_MEA_dev_burst_duration_mean: CCTE's Neural Network Formation Assay for Mean Burst Duration, Shafer Lab (AID 2284045).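 Note: curve fitted for loss meaning shorter burst duration than DMSO.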 The procedure, abridged: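 Rat cortical cultures, 1.5 x 10^5 cells/well with laminin drop; continuous dosing days 0–12, media plus treatment refreshed DIV 5, 9. AxIS adaptive spike detection; mean single-electrode burst duration, AUC over four recordings, negative direction vs DMSO.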

Molecules are shown by their SMILES. Values joined by “and” are separate entries in the source; they are usually repeats but may differ in a detail not shown here. Equal values may be shown once. Records with an inconclusive call do not appear. The source holds several records for some structures; these can differ, active in one and inactive in another. Active and inactive are the calls of the source. Rule for the calls, unless noted: active = hit-call score of the fitted dose curve at least 0.9, where 1 is the maximum; inactive = score below 0.9.

Estrogen receptor (Homo sapiens), sequence (P03372 whole entry, looked up): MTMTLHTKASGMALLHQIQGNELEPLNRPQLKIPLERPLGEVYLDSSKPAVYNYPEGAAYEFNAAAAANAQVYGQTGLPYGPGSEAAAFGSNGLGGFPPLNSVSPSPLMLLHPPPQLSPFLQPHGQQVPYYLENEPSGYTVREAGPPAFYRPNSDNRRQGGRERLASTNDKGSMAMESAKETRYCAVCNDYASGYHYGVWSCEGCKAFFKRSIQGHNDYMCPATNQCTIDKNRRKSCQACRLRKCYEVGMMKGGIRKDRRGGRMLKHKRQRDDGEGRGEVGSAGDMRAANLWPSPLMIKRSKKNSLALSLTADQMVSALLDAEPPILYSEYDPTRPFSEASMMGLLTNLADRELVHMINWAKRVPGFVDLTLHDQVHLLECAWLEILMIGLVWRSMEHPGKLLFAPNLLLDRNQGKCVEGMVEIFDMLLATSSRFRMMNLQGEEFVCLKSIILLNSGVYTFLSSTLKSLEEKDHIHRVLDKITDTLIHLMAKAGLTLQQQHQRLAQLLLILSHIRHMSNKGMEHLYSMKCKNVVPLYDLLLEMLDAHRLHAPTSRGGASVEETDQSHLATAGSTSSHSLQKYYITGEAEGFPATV

As for `C=C(C)C(N)=O`, the result in test [1], in test [2], in [3] and in test [4] was inactive.
For the molecule `CCn1cc(C(=O)O)c(=O)c2ccc(C)nc21`, the outcome in test [5], in [6], in [8] and in test [9] was inactive. The concentration at half-maximal activity (AC50) in [7] was 3 nM (active).
`NC(N)=S`: the molecule was called inactive in [1], in test [2], in test [3] and in [4].
As to `OC[C@H]1O[C@@H](O[C@H]2[C@H](O)[C@@H](O)[C@H](O)O[C@@H]2CO)[C@H](O)[C@@H](O)[C@H]1O`, the molecule was classed as inactive in [1], in [2], in test [3] and in test [4].
For `CC(=O)c1ccc(C)cc1`, the call in [5], in [6], in test [7], in test [8] and in test [9] was inactive.
Regarding `CC(C)N(c1ccccc1)C(C)C`, the call in test [1], in test [2], in [3] and in test [4] was inactive.
In the case of `CCCCOCCOCCO`, the molecule was called inactive in test [5], in [6], in test [7], in test [8], in test [9] and in test [1]. Besides, the molecule was classed as inactive in test [3] and in test [4].
On to `CCCCN(CCO)CCO`, for which the call in test [5], in test [7], in test [8] and in [9] was inactive. The AC50 in test [6] is 15 µM (active).
Turning to `O=C(c1ccc(OCCN2CCCCC2)cc1)c1c(-c2ccc(O)cc2)sc2cc(O)ccc12`, the outcome in test [5], in [6] and in test [7] was inactive. Further, the AC50 in test [8] is 32700 nM (active); in test [9] it was 36800 nM (active).
With `CC/C(=C(\c1ccccc1)c1ccc(OCCN(C)C)cc1)c1ccccc1`, the call in test [5], in test [7], in test [8] and in test [9] was inactive. For the same molecule, the AC50 in test [6] was 18.3 µM (active) and 13.2 µM (active); in [8], 16400 nM (active); in test [9] it was 14800 nM (active); in [10] it was 7840 nM (active); in test [11], 74100 nM (active); in test [12], 32.9 nM (active). In addition, the AC50 in test [13] was 1980 nM (active); in test [14] it was 329 nM (active); in [15], 122 nM (active); in test [16], 203 nM (active); in test [17], 307 nM (active); in [18], 30.4 nM (active).
For the molecule `CCCO[Si](OCCC)(OCCC)OCCC`, the call in test [5], in test [7] and in [9] was inactive. The results for the AC50 in test [6] and in [8] were 2.98 µM (active) and 21.2 nM (active), respectively.
For the molecule `CCC(=O)OC(C)(C)C1CC=C(C)CC1` (stereo unspecified), the result in test [4] was inactive.
Regarding `[Na+]`, the molecule was called inactive in [1] and in [4].
In the case of `CC(=O)C1=C(C)[C@@H]2C[C@@]3(C1)[C@H](C)CC[C@H]3C2(C)C`, the AC50 in test [1] is 0.204 nM (active); in [4] it was 0.848 nM (active). Moreover, the outcome in [2] was inactive.

The values above are taken from PubChem BioAssay (EPA / NIEHS).
